Bioassay records from PubChem.
Most compounds without a hit are left out; they make up all but 7.3% or so of the library.
HCMV inh: inhibitors of human cytomegalovirus | activity change, negative = inhibition, % at 57.5 µM | 410,000 compounds, 4.5% hits | HFF cells, HCMV-luciferase reporter, 72 h; stronger effect = lower value; in the data active = activity change below about -60%; inconclusive = no clear call, values can overlap the other calls; inactive = above about -39%
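Two-dose cell screen: HFF monolayers treated with compounds and infected with luciferase-expressing HCMV at 1 PFU/cell, 72 h at 37C, then lysed for luciferase measurement.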
HCV inh: blocks hepatitis C virus | Potency, µM (top dose mostly 41.8 µM), hits mostly inhibitors | Huh7.5.1 HCVcc-Cre infection, luciferase reporter, 44 h | 340,000 compounds, 3.4% hits | AID 651820
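Antiviral activity was scored by luciferase reporter output from cells infected with HCVcc-Cre (~0.5 moi) in presence of compound, 44 h infection period, cells seeded 1,000/well 4 h prior.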
AmpC detergent: inhibitors of E. coli AmpC beta-lactamase with detergent; AmpC hydrolysis of nitrocefin, absorbance 480 nm, 0.01% Triton; Potency, µM (top dose mostly 114 µM), most hits filed as inhibitors; AID 485294; 370,000 compounds, 0.041% hits; note: nearly all actives have a fitted effect of over 25% in size
Target sequence (P00811 whole entry, looked up): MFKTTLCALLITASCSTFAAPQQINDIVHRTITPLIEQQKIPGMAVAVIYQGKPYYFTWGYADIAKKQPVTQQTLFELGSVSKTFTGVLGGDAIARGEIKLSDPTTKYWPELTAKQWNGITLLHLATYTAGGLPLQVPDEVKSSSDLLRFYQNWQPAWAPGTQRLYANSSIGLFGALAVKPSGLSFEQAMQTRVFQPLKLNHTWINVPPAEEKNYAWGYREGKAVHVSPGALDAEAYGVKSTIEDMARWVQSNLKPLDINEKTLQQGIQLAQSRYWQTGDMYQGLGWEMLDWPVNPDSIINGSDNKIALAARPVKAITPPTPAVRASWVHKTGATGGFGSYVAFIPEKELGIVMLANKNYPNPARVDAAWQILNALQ
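AmpC (5.3 nM in the dispensed reagent) in 20 mM phosphate pH 7.0 with 0.01% (detergent screen) or 0.0001% Triton X-100 was preincubated with compounds for 15 min at room temperature. Nitrocefin was then added from an 800 uM solution, and hydrolysis was followed at 480 nm.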
FMDV antiviral: foot and mouth disease virus antiviral activity; FMDV antiviral cell-based qHTS; 410,000 compounds, 1.2% hits; AID 1159524; Potency, µM (titrated, usually from 57.9 µM), actives largely listed as inhibitors; calls by dose curve; tested in HEK293T cells; note: read-out not given here; nearly all actives have a fitted effect of over 45% in size
AmpC no deterg: AmpC beta-lactamase inhibition without detergent. AmpC nitrocefin hydrolysis, absorbance 480 nm, 0.0001% Triton. Potency, µM (doses to about 57.1 µM), usual class: inhibitors. 330,000 compounds, 0.52% hits. AID 485341; note: nearly all actives have a fitted effect of over 20% in size
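AmpC (5.3 nM in the dispensed reagent) in 20 mM phosphate pH 7.0 with 0.01% (detergent screen) or 0.0001% Triton X-100 was preincubated with compounds for 15 min at room temperature. Nitrocefin was then added from an 800 uM solution, and hydrolysis was followed at 480 nm.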
Numbers stand for hits; - = inactive; ? = inconclusive; . = no result shown. Unless noted, calls come from the whole dose curve; as a rule, active = well fitted curve in the direction sought with a large enough effect; inconclusive = small, poorly fitted or top-dose-only effect, or another doubt; inactive = no such curve, though single readings can be large; an effect the other way counts as inactive or inconclusive.

SMILES | HCMV inh | HCV inh | AmpC detergent | FMDV antiviral | AmpC no deterg
Cn1c(=O)c2c(nc(NCCc3ccccc3)n2CC(=O)NCCc2ccccc2)n(C)c1=O | - | - | ? | - | -
O=C(C[C@@H]1C/C=C/CC[C@H](Cc2ccc(F)cc2)C(=O)OCCNC1=O)N[C@H](CO)Cc1ccccc1 | - | 10µM | . | - | -
CC(C)c1ccc(CN2C(=O)C(n3cccc3)c3cccc(F)c32)cc1 (stereo not drawn) | - | . | . | . | .
O=C(/C=C/c1ccc(F)cc1)NC(=S)NNC(=O)[C@H]1C[C@@H]1c1ccccc1 | - | ? | - | - | 10µM
COc1cc(CNS(=O)(=O)CCl)cc(OC)c1OC | - | - | - | - | -
Cc1cc(C(C)(C)C)oc1C(=O)N(CC(=O)NC1CCCC1)Cc1ccccc1Cl | - | ? | - | . | 5.62µM
COc1cc(C)nc(NCc2ccccc2)n1 | - | - | - | - | -
O=S(=O)(c1ccc(Br)s1)N1CCNCC1 | - | - | - | - | -
COC(=O)c1cc(C)nc2c1C(=O)C(=O)C=C2N1CCOCC1 | -93 | 2.5µM | - | 3.5µM | -
O=C(CN1C(=O)NC2(CCCCC2)C1=O)Nc1cc(C(F)(F)F)ccc1N1CCCCC1 | ? | - | - | - | -
COc1ccc(NS(=O)(=O)c2ccc(C)c(C(=O)N(C)CC(=O)Nc3cccc(OC)c3)c2)cc1 | - | - | - | - | -
COc1ccc(C2(C(=O)NCC3Cc4cccc(-c5nc(C)cnc5C)c4O3)CCCC2)cc1 (stereo not drawn) | . | . | . | - | .
Cc1ccc(NC(=S)NC2CCSc3ccccc32)cc1C (stereo not drawn) | - | ? | - | - | 11.2µM
COc1cccc(-n2c(=O)c3sc4ccccc4c3n(Cc3c(F)cccc3Cl)c2=O)c1 | - | . | - | ? | .
Cn1ccc2c(-c3ccc(C(N)=O)cc3)cc3c(c21)C1CCC3C1 (stereo not drawn) | - | . | . | - | .
O=C([O-])c1cc(-c2ccccc2)cc(-c2ccccc2)[n+]1CCc1ccc(Cl)cc1 | -79.5 | - | . | 35.5µM | .
Cc1ccc(Cl)c(NC(=O)COC(=O)c2cc[n+]([O-])cc2)c1Cl | - | - | . | - | -
O=C(COc1ccc(Cl)cc1)Nc1ccccc1C(=O)OCc1cc(=O)n2ccsc2n1 | - | . | - | - | .
CCOc1ccc(-c2cc(C)[n+](CCO)c(-c3ccc(OCC)cc3)c2)cc1 | -76.9 | - | - | - | -
O=C(CCCn1c(=S)[nH]c2ccsc2c1=O)NCCc1ccccc1 | - | - | - | - | -
Cn1nnnc1SCCNCc1ccccc1OCc1ccccc1F | - | . | - | ? | .
O=C1C(c2ccccc2)=[N+]([O-])c2ccccc21 | - | 10µM | ? | ? | -
O=C(COc1ccc(F)cc1)Nc1ccc2nc(SCC(=O)N3CCCC3)sc2c1 | - | . | - | ? | .
COc1ccc(NS(=O)(=O)c2ccc(N3CCOCC3)c(NC(=O)c3cccc(F)c3)c2)cc1 | -78 | - | - | - | -
Oc1cccc(Nc2nc(-c3ccccc3)nc3ccccc23)c1 | ? | 3.5µM | ? | ? | -
SMILES | HCMV inh | HCV inh | AmpC detergent | FMDV antiviral | AmpC no deterg
CC(=O)Nc1ccc(C=CC=Cc2cccc([N+](=O)[O-])c2)cc1 | - | - | . | - | .
CC1CCN(c2ncnc3ccccc23)CC1 | -72 | 11µM | - | ? | -
O=C(C1CCCN(S(=O)(=O)c2cccc3nsnc23)C1)N1CCN(c2ccccc2Cl)CC1 (stereo not drawn) | - | . | - | 25µM | .
CCOC(=O)c1sc(NC(=O)CNCc2cccnc2)c(C(=O)OCC)c1C | -62.0 | - | - | ? | -
O=C(CNC(=O)OCc1ccccc1)NCC(=O)NC(Cc1c[nH]c2ccccc12)C(=O)O (stereo not drawn) | - | . | . | - | .
COc1cccc(C(O)c2ncc(-c3cccc4ccccc34)[nH]2)c1 (stereo not drawn) | - | . | . | - | .
CC1CCCCN1S(=O)(=O)c1ccc2c(c1)C(C)(C)C(=O)N2C (stereo not drawn) | - | - | - | - | -
c1ccc(OCCCc2nc(-c3ccccn3)no2)cc1 | -106 | - | - | - | -
O=C(OCc1ccc(Br)cc1)c1cnc(Cl)c(Cl)c1 | -60.3 | - | ? | - | -
C/C(=N\Nc1ccc([N+](=O)[O-])cc1)c1ccc(C#N)cc1 | - | - | - | - | -
Cc1cc2n(n1)C(c1ccccc1)Nc1ccccc1-2 (stereo not drawn) | - | 25.1µM | - | - | -
O=C(CN1CCN(Cc2ccc(F)cc2)CC1)NCCc1ccccc1 | -80.8 | - | - | - | -
N#Cc1c(C(F)(F)F)cc(-c2ccccc2)nc1SCCN1CCOCC1 | - | 7.9µM | - | . | -
O=C(NNC1=Nc2ccccc2SC1)c1cccc([N+](=O)[O-])c1 | -84 | - | - | - | -
O=C(NCCC1CCCCN1S(=O)(=O)c1ccc(F)cc1)C(=O)NCCN1CCOCC1 (stereo not drawn) | - | - | - | - | -
O=C(Cn1c(=O)cnc2ccccc21)Nc1cccc(S(=O)(=O)N2CCCCC2)c1 | - | ? | ? | - | -
CCOc1ccccc1C(=O)Nc1cc(C(=O)NCCc2ccccc2)ccc1Cl | - | 2.5µM | ? | . | -
CCOc1cc(CNCCCN2CCOCC2)ccc1OCC(=O)Nc1cccc2ccccc12 | ? | 14µM | - | - | -
S=c1[nH]cnc2scc(-c3ccccc3)c12 | -77 | - | - | - | -
CC(CNC(=O)CCc1nnc2ccc(N3CCC4(CC3)OCCO4)nn12)c1ccccc1 (stereo not drawn) | - | ? | - | - | -
Nc1ccn([C@@H]2O[C@H](CNC(=O)[C@H]3CCC(=O)N3)[C@@H](O)[C@H]2O)c(=O)n1 | - | . | . | - | .
O=C(Nc1ccc(F)cc1)c1cc(S(=O)(=O)N2CCCCC2)cs1 | -84 | ? | - | ? | 22µM
Cc1cccc(NC(=O)C2CCCN(S(=O)(=O)c3cccc4nonc34)C2)c1C (stereo not drawn) | - | . | - | - | .
O=C(CSc1nnc(NC2CCCCC2)s1)NN1C(=O)NC2(CCCCC2)C1=O | - | - | - | - | -
CCCc1cc(NC(=O)CCl)n(-c2ccccc2)n1 | ? | 22µM | - | ? | -
SMILES | HCMV inh | HCV inh | AmpC detergent | FMDV antiviral | AmpC no deterg
CC(=O)Nc1cccc(NS(=O)(=O)c2cn(C)c(=O)n(C)c2=O)c1 | - | - | - | - | -
CCOC(=O)c1sc(NC(=O)c2cccc(S(=O)(=O)N3c4ccccc4CC3C)c2)cc1C (stereo not drawn) | - | 3.98µM | - | - | -
N#Cc1cc(Oc2ccc3ccccc3c2)c(-n2nnc3ccccc32)cc1C#N | -65.2 | - | ? | - | -
CCOC(=O)c1ccc(NS(=O)(=O)c2ccc3c(c2)CCN3C(=O)CC)cc1 | - | . | - | - | .
N#CC1=C(N)OC2=C(CC/C2=C\c2ccccc2)C1c1ccccc1 (stereo not drawn) | - | - | - | 18µM | 11µM
COc1ccc2c3c(n(C)c2c1)[C@@H](CO)N(C(=O)c1ccncc1)CC31CCN(C(C)=O)CC1 | - | . | . | . | .
